Measured values published in PubChem BioAssay (NCATS).
Records with an inconclusive call do not appear. The source made the active and inactive calls. Unless noted, calls come from the whole dose curve; as a rule, active = well fitted curve in the direction sought with a large enough effect; inconclusive = small, poorly fitted or top-dose-only effect, or another doubt; inactive = no such curve, though single readings can be large; an effect the other way counts as inactive or inconclusive.

What was measured:
[1] = target: Lysosomal acid glucosylceramidase (Homo sapiens) (UniProt P04062); test: Glucocerebrosidase-p2 (AID 348; in the data active = potency below about 10 µM; note: potency is the fitted concentration of half-maximal effect); settings: purified GBA, blue fluorogenic substrate, 40 min
Chain of Lysosomal acid glucosylceramidase (Homo sapiens) (P04062 whole entry, looked up): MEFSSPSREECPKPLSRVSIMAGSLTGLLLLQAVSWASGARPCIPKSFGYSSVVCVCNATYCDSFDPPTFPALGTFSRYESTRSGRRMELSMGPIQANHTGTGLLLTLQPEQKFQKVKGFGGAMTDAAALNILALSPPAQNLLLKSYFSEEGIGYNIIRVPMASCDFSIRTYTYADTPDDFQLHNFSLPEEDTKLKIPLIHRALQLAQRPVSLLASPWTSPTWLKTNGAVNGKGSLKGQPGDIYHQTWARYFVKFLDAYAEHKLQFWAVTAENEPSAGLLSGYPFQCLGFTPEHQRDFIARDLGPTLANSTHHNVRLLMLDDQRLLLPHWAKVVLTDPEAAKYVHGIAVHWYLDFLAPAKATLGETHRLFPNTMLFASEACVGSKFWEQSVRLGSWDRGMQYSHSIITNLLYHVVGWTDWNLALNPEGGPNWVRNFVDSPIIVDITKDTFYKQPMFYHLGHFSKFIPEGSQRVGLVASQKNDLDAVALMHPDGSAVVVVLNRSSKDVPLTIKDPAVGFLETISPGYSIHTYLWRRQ
Method in brief: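 Compounds titrated from 0.6 nM upwards against 0.2 nM enzyme in pH 5.9 citric acid/KH2PO4, taurocholate, tween-20; blue fluorogenic substrate 80 uM, 40 min room temperature, stopped and read Ex 365/Em 440 for AC50.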

[2] = AP1 Signaling Pathway (AID 357; active = well fitted curve in either direction with a large enough effect, not every such curve was filed as active;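 note: ME-180 reporter cells stimulated with EGF at its EC50 level; % is set by controls: 0 for no effect and ±100 for the full control effect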); settings: ME-180 AP-1-bla reporter, EGF-induced, beta-lactamase ratio, 5 h; at 7.69 µM (top of the series) unless noted
Method in brief: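 Cells are seeded overnight, exposed to compound titrations and an EC50 level of EGF for 5 hours at 37 °C, then loaded with CCF4 dye for 2.5 hours. Beta-lactamase activity under the AP-1 element is read as a blue/green ratio.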

[3] = target: Cytochrome P450 1A2 (Homo sapiens) (UniProt P05177); test: p450-cyp1a2 (AID 410; calls by dose curve;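 note: -100% = full effect of reference inhibitor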); settings: recombinant CYP1A2, luciferin-ME demethylation, luminescence; series mostly up to 11.4 µM
Chain of Cytochrome P450 1A2 (Homo sapiens) (P05177 whole entry, looked up): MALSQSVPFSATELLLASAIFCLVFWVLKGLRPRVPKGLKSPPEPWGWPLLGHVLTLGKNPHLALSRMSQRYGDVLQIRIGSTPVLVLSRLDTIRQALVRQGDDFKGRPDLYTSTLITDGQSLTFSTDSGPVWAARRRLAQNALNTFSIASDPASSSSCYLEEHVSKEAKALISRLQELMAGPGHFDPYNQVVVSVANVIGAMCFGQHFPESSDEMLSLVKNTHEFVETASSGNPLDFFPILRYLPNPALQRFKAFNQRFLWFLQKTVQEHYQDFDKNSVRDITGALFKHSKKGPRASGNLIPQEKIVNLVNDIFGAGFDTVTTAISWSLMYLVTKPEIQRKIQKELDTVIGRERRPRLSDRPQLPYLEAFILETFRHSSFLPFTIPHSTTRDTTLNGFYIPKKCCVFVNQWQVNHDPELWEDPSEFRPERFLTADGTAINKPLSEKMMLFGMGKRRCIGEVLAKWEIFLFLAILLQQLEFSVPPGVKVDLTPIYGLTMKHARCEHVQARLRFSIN
Method in brief: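 20nM CYP1A2 with 100uM Luciferin-ME (at Km) in 100mM KPO4; compound preincubated 10 min, NADPH regeneration added, 60 min at room temperature. Luciferin quantified by luminescence after detection reagent; normalized to 57 uM furafylline.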

[4] = NFAT Signaling Pathway (AID 444; active = well fitted curve in either direction with a large enough effect, not every such curve was filed as active;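 note: carbachol stimulus at about its EC50 of 1 µM final; % is set by controls: 0 for no effect and ±100 for the full control effect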); settings: Jurkat NFAT-bla M1, carbachol, beta-lactamase ratio, 5 h; at 7.69 µM (top of the series) unless noted
Method in brief: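 Read-out: CCF4 FRET ratio (460 nm/530 nm) after 1 h RT dye loading, used for %activity and AC50 from titration series. Cells: Jurkat NFAT-β-lactamase/M1 line, treated with compound plus 1 uM carbachol for 5 h, 37 °C.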

[5] = Stat Signaling Pathway (AID 446; active = well fitted curve in either direction with a large enough effect, not every such curve was filed as active;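 note: ME-180 cervical cancer cells given 40 pM IL-6 alongside compound; SIE-controlled beta-lactamase reporter measured as 460/530 nm FRET emission ratio; % is set by controls: 0 for no effect and ±100 for the full control effect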); settings: ME-180 SIE beta-lactamase reporter, IL-6 stimulated, 5 h; at 7.69 µM (top of the series) unless noted
Method in brief: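 ME-180 SIE-bla cells; overnight plating; cpd + IL-6 40 pM, 5 h, 37 C; LiveBLAzer 2.5 h RT; 460/530 nm emission ratio. Normalized to 300 pM IL-6 and 125 nM JAK inhibitor controls.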

[6] = target: Glucocorticoid receptor (Homo sapiens) (UniProt P04150); test: GR-GFP Redistribution (AID 450;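 active = compounds whose dose series gives a full or clear partial fitted curve of increased nuclear translocation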; note: potency is the fitted concentration of half-maximal effect); settings: U2OS GR-GFP nuclear translocation, laser cytometry, 2 h
Chain of Glucocorticoid receptor (Homo sapiens) (P04150 whole entry, looked up, the tested form may be a part): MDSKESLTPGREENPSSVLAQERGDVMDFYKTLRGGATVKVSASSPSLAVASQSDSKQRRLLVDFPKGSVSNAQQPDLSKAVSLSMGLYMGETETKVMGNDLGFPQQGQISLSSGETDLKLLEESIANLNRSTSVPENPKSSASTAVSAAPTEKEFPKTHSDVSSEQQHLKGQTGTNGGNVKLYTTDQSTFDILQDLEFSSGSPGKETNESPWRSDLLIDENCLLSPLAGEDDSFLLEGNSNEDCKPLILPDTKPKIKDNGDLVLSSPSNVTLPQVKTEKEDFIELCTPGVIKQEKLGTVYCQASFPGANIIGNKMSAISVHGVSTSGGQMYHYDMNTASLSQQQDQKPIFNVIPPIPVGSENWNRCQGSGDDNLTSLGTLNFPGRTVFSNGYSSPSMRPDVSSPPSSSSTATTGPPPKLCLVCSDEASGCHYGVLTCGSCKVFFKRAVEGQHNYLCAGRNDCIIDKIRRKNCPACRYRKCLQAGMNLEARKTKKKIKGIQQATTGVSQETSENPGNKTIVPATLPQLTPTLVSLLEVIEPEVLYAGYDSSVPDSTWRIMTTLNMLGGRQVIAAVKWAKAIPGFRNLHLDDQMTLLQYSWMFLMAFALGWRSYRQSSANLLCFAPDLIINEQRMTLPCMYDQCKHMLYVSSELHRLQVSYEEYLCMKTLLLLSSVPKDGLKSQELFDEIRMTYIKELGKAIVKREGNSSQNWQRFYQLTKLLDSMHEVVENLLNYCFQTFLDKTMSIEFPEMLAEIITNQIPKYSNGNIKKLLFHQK

[7] = target: Glucocorticoid receptor (Homo sapiens) (UniProt P04150); test: GR-EFC Redistribution (AID 451; calls by dose curve; note: potency is the fitted concentration of half-maximal effect); settings: CHO-K1 GR-EFC translocation, beta-gal luminescence, 2 h
Method in brief: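 Translocation of GR-ED fusion to nuclear EA restores b-gal, read by luminescence after 1 h room-temperature detection. Engineered CHO-K1 biosensor cells, 1,000/well, exposed 2 h at 37 C to titrations up to 46 uM final.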

[8] = target: Mitogen-activated protein kinase 10 (Mus musculus) (UniProt Q61831); test: JNK3 AlphaScreen Assay (AID 530; active = well fitted curve in either direction with a large enough effect, not every such curve was filed as active;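 note: kinase came from lysate of stimulated human HepG2 cells; signal reports phosphorylation of biotinylated GST-cJun 1-79 at Ser73 with 10 µM ATP; % is set by controls: 0 for no effect and ±100 for the full control effect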); settings: JNK3 lysate, c-Jun phosphorylation; series mostly up to 57.1 µM
Method in brief: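 Compound titrations were preincubated 15 minutes at room temperature with substrate, antibody and pre-activated JNK3-containing HepG2 lysate. Reactions were started with 10 uM ATP and stopped with EDTA-containing bead buffer for AlphaScreen detection.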

[9] = target: 3',5'-cyclic-AMP phosphodiesterase 4B (Homo sapiens) (UniProt Q07343); test: qHTS Assay for Inhibitors of PDE-IV (AID 607; active = well fitted activation curve with a large enough effect in the main read-out, with a control signal flat, not every such curve was filed as active; note: % of control where 0% means no effect); settings: HEK293 ACTOne CNG channel cells, membrane potential fluorescence; series mostly up to 22.9 µM
Chain of 3',5'-cyclic-AMP phosphodiesterase 4B (Homo sapiens) (Q07343 whole entry, looked up): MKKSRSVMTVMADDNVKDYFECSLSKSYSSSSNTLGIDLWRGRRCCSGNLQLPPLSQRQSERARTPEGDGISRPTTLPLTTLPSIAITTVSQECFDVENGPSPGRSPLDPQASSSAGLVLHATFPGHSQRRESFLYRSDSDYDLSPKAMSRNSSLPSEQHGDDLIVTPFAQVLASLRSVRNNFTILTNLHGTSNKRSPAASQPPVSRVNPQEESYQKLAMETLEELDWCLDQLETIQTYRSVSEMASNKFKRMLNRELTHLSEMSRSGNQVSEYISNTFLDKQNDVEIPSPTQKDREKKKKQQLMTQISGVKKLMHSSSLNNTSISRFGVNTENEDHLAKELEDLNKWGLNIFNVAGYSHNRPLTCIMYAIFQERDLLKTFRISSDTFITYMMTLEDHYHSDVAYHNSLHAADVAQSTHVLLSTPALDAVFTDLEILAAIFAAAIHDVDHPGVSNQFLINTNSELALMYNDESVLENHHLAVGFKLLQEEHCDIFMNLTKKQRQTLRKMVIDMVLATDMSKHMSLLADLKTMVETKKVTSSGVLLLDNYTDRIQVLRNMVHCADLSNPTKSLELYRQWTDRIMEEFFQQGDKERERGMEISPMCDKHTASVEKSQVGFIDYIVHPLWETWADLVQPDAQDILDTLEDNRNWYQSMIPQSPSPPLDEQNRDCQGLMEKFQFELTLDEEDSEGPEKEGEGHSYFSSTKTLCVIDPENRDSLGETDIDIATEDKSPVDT
Method in brief: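 ACTOne HEK293 cells carry a modified cAMP-gated CNG channel and express endogenous PDE4; plated 1000 cells/well, compounds up to 22.9 uM final. Membrane-potential dye fluorescence (ex 535/em 590) was read; parental cells received 10 uM forskolin + 100 uM RO 20-1724.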

[10] = target: Cytochrome P450 2C19 (Homo sapiens) (UniProt P33261); test: qHTS Assay for Inhibitors and Substrates of Cytochrome P450 2C19 (AID 899); settings: recombinant CYP2C19, luciferin-H EGE luminescence; series mostly up to 11.4 µM; note: % is set by controls: 0 for no effect and ±100 for the full control effect; nearly all actives have a fitted effect of over 60% in size
Chain of Cytochrome P450 2C19 (Homo sapiens) (P33261 whole entry, looked up): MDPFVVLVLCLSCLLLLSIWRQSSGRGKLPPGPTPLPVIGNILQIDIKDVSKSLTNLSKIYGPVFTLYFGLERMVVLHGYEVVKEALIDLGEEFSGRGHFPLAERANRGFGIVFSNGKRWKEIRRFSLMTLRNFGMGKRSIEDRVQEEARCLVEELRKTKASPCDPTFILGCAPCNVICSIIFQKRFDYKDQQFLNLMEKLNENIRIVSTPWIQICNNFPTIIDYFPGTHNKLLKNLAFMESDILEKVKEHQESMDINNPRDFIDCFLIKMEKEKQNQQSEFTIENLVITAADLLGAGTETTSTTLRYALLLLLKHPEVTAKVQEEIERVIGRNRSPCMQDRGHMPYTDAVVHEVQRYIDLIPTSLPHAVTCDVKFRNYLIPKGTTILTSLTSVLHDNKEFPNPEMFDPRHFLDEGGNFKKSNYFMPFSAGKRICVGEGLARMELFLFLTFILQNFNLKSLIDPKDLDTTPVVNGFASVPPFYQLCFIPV
Method in brief: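 5nM enzyme + 10uM Luciferin-H EGE (=KM), 50mM KPO4; cpd pin-transferred, 10 min 37C; NADPH regen, 60 min 37C; stopped w/ luciferin detection reagent, 20 min; luminescence. Normalized to 57uM ketoconazole (AC100).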

[11] = target: ATP-dependent 6-phosphofructokinase (Trypanosoma brucei brucei) (UniProt O15648); test: qHTS Assay to Find Inhibitors of T. brucei phosphofructokinase: hit validation (AID 492961); settings: T. brucei PFK, ADP-Glo luminescence; series mostly up to 51.4 µM
Chain of ATP-dependent 6-phosphofructokinase (Trypanosoma brucei brucei) (O15648 whole entry, looked up): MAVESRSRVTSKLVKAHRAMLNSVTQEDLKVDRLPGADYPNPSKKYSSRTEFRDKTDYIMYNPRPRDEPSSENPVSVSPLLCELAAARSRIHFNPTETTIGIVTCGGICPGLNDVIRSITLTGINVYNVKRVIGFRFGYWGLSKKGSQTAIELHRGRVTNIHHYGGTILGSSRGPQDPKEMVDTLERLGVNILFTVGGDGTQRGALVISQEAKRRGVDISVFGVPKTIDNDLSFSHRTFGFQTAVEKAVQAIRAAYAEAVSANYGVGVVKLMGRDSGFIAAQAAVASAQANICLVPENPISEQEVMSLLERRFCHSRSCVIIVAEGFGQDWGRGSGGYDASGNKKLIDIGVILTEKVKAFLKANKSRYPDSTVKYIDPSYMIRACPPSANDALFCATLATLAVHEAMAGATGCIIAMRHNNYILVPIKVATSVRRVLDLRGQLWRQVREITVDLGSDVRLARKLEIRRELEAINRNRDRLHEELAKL
Method in brief: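 In this biochemical qHTS validation, titrated compounds were tested against 1.25 nM PFK with 0.1 mM ATP and 0.5 mM F6P. Percent activity came from controls lacking or containing enzyme.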

[12] = target: Ubiquitin carboxyl-terminal hydrolase 1 (Homo sapiens) (UniProt O94782); test: Inhibitors of USP1/UAF1: Pilot qHTS (AID 504865); settings: purified USP1/UAF1, Ub-rhodamine cleavage fluorescence; series mostly up to 114 µM;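 note: rhodamine fluorescence freed from ubiquitin-rhodamine substrate followed over time; top concentration of the series differs between compounds; % is set by controls: 0 for no effect and ±100 for the full control effect; nearly all actives have a fitted effect of over 35% in size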
Chain of Ubiquitin carboxyl-terminal hydrolase 1 (Homo sapiens) (O94782 whole entry, looked up): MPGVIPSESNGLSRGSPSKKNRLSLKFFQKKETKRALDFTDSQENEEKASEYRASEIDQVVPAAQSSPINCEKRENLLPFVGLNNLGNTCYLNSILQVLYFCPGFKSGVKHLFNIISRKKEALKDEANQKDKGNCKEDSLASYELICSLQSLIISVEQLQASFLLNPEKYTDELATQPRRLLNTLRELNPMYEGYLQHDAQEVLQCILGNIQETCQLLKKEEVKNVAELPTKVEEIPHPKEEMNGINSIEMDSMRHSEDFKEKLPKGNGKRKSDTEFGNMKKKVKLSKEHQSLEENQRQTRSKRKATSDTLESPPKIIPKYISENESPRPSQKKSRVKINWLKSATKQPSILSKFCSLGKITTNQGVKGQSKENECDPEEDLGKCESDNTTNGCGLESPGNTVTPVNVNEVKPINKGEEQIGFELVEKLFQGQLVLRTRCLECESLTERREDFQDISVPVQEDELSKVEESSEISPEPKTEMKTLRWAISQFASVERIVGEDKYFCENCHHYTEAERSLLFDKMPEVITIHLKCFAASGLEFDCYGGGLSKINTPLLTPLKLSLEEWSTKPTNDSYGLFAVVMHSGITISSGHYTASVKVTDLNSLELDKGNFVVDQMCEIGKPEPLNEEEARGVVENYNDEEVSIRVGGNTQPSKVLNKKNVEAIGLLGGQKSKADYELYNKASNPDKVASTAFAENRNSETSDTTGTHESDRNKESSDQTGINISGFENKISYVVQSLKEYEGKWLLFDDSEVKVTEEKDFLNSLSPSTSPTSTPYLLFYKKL
Method in brief: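 Deubiquitinase activity followed as kinetic rhodamine fluorescence release from 150 nM Ub-Rho. 1 nM USP1/UAF1 with compound, after 15 min room-temperature preincubation, in HEPES pH 7.8 buffer containing TCEP, EDTA, BSA and Tween-20.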

[13] = target: Luciferin 4-monooxygenase (Photinus pyralis) (UniProt P08659); test: Biochemical firefly luciferase enzyme assay for NPC (AID 624030);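 note: purified P. pyralis luciferase at 10 nM with luciferin and ATP substrate; 0% = DMSO and -100% = full luciferase inhibition by PTC124 control; nearly all actives have a fitted effect of over 70% in size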; settings: purified P. pyralis luciferase, luminescence, 5 min; series mostly up to 58.6 µM
Chain of Luciferin 4-monooxygenase (Photinus pyralis) (P08659 whole entry, looked up): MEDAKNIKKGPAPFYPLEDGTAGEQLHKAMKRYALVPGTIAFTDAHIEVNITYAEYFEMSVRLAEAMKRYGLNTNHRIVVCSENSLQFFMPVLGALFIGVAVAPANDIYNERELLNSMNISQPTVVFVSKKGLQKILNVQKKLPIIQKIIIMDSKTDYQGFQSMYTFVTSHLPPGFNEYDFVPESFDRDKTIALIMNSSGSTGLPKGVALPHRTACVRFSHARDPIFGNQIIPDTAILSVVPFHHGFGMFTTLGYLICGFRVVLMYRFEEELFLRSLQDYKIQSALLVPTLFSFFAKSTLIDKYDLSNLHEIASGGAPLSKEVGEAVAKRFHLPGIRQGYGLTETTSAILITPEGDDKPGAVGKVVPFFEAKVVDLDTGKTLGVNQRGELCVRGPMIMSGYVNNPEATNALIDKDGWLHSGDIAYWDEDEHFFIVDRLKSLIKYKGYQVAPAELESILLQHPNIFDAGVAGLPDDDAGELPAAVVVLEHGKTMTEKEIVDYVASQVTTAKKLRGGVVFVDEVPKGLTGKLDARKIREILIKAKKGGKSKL
Method in brief: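 Direct inhibition of firefly luciferase enzyme (10 nM final, 50 mM Tris Acetate) assessed by luminescence within 5 minutes. Percent activity scaled between DMSO and PTC124 positive control, with concentration-effect curves classified by fit quality and response.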

[14] = S16 Schwann cell viability assay (CellTiter-Glo assay) (AID 624031); settings: S16 rat Schwann cells viability, 24 h; series mostly up to 57.5 µM;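 note: cellular ATP luminescence as a viability measure; plate controls were DMSO-treated cells for no effect and cell-free wells for full effect; nearly all actives have a fitted effect of over 70% in size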
Method in brief: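 Native S16 rat Schwann cells in DMEM/10% FBS without phenol red were incubated overnight, then exposed to compounds for 24 h at 37 °C/5% CO2. Viability was read as ATP luminescence (CellTiter-Glo), normalized to no-cell wells and DMSO (0%).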

[15] = S16 Schwann cell PMP22 intronic element firefly luciferase assay (AID 624032); settings: S16 rat Schwann cells, PMP22 element FLuc, 24 h; series mostly up to 57.5 µM;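 note: plate controls were DMSO for no effect and PTC124 positive control mean for full effect; nearly all actives have a fitted effect of over 30% in size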
Method in brief: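 Luciferase reporter of PMP22 intronic-element expression in stably transfected S16 rat Schwann cells, read by ONE-Glo luminescence after 24 h compound exposure at 37 C. Activity scaled between DMSO (0%) and positive-control PTC124; concentration-effect curves quality-classified.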

[16] = S16 Schwann cell PMP22 intronic element beta-lactamase assay (AID 624044; calls by dose curve;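 note: 0% = DMSO and -100% = potassium clavulanate positive control; nearly all actives have a fitted effect of over 15% in size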); settings: S16 rat Schwann cells, PMP22 element beta-lactamase FRET, 24 h; series mostly up to 38.3 µM
Method in brief: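 Rat S16 Schwann cells with beta-Lac driven by a PMP22 intronic element, compound-treated 24 h at 37 °C. LiveBLAzer FRET B/G read: 460 nm normalized to potassium clavulanate vs DMSO; 535 nm FRET as viability; concentration-effect curves classified.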

[17] = tested on: 3D7; test: qHTS profiling for inhibitors of Plasmodium falciparum proliferation (AID 504749);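 note: 0% = DMSO vehicle and full inhibition = artemisinin control; nearly all actives have a fitted effect of over 60% in size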; settings: P. falciparum in erythrocytes, SYBR Green DNA, 72 h; series mostly up to 28.7 µM
Method in brief: (§1)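 Infected RBCs, 0.3% parasitemia/2.5% Hct final; cpd 72 h, 37 C, 5% CO2; lysis buffer with saponin/triton/SYBR Green I, o/n RT dark; FI 485/535; norm. to artemisinin (0.29 uM) and DMSO.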

[18] = tested on: 7G8; test: as above; settings: P. falciparum in erythrocytes, SYBR Green DNA, 72 h; series mostly up to 28.7 µM
Method in brief: as §1

[19] = tested on: AA1029; test: as above; settings: P. falciparum in erythrocytes, SYBR Green DNA, 72 h; series mostly up to 28.7 µM
Method in brief: as §1

[20] = tested on: AS120; test: as above; settings: P. falciparum in erythrocytes, SYBR Green DNA, 72 h; series mostly up to 28.7 µM
Method in brief: as §1

[21] = tested on: ATS189; test: as above; settings: P. falciparum in erythrocytes, SYBR Green DNA, 72 h; series mostly up to 28.7 µM
Method in brief: as §1

[22] = tested on: ATS95; test: as above; settings: P. falciparum in erythrocytes, SYBR Green DNA, 72 h; series mostly up to 28.7 µM
Method in brief: as §1

[23] = tested on: C2A; test: as above; settings: P. falciparum in erythrocytes, SYBR Green DNA, 72 h; series mostly up to 28.7 µM
Method in brief: as §1

[24] = tested on: CP185; test: as above; settings: P. falciparum in erythrocytes, SYBR Green DNA, 72 h; series mostly up to 28.7 µM
Method in brief: as §1

[25] = tested on: CP191; test: as above; settings: P. falciparum in erythrocytes, SYBR Green DNA, 72 h; series mostly up to 28.7 µM
Method in brief: as §1

[26] = tested on: CP192; test: as above; settings: P. falciparum in erythrocytes, SYBR Green DNA, 72 h; series mostly up to 28.7 µM
Method in brief: as §1

[27] = tested on: CP194; test: as above; settings: P. falciparum in erythrocytes, SYBR Green DNA, 72 h; series mostly up to 28.7 µM
Method in brief: as §1

[28] = tested on: CP201; test: as above; settings: P. falciparum in erythrocytes, SYBR Green DNA, 72 h; series mostly up to 28.7 µM
Method in brief: as §1

[29] = tested on: CP203; test: as above; settings: P. falciparum in erythrocytes, SYBR Green DNA, 72 h; series mostly up to 28.7 µM
Method in brief: as §1

[30] = tested on: CP211; test: as above; settings: P. falciparum in erythrocytes, SYBR Green DNA, 72 h; series mostly up to 28.7 µM
Method in brief: as §1

[31] = tested on: CP215; test: as above; settings: P. falciparum in erythrocytes, SYBR Green DNA, 72 h; series mostly up to 28.7 µM
Method in brief: as §1

[32] = tested on: CP217; test: as above; settings: P. falciparum in erythrocytes, SYBR Green DNA, 72 h; series mostly up to 28.7 µM
Method in brief: as §1

[33] = tested on: CP237; test: as above; settings: P. falciparum in erythrocytes, SYBR Green DNA, 72 h; series mostly up to 28.7 µM
Method in brief: as §1

[34] = tested on: CP238; test: as above; settings: P. falciparum in erythrocytes, SYBR Green DNA, 72 h; series mostly up to 28.7 µM
Method in brief: as §1

[35] = tested on: CP247; test: as above; settings: P. falciparum in erythrocytes, SYBR Green DNA, 72 h; series mostly up to 28.7 µM
Method in brief: as §1

[36] = tested on: CP250; test: as above; settings: P. falciparum in erythrocytes, SYBR Green DNA, 72 h; series mostly up to 28.7 µM
Method in brief: as §1

[37] = tested on: CP252; test: as above; settings: P. falciparum in erythrocytes, SYBR Green DNA, 72 h; series mostly up to 28.7 µM
Method in brief: as §1

C[N+]1([O-])[C@H]2CC[C@H]1CC(OC(=O)[C@@H](CO)c1ccccc1)C2 (some centres not stated)
inactive: Potency [1] > 11.4 µM | activity change, negative = inhibition [2] -0.292% | activity change, negative = inhibition [3] 0.8% [at 2.29 µM] | activity, negative = inhibition [5] -0.881% | Potency [6] > 46 µM | Potency [7] > 9.22 µM | activity change, negative = inhibition [8] 1.19% [at 11.4 µM] | outcome [9] | Potency [10] | outcome [11] | Potency [12] | outcome [13] | outcome [14] | outcome [15] | outcome [16] | Potency [17] | Potency [18] | Potency [19] | Potency [20] | Potency [21] | Potency [22] | Potency [23] | Potency [24] | Potency [25] | Potency [26] | Potency [27] | Potency [28] | Potency [29] | Potency [30] | Potency [31] | Potency [32] | Potency [33] | Potency [34] | Potency [35] | Potency [36] | Potency [37]
active: activity change, negative = inhibition [4] -79.7%
